Reference: the supplement of paper PMC10849652
Targets with a hit are over-represented here; the source holds about 7,900 in all. About 0.6% of all pairs of compound and target were hits.

What was measured:
Experiment in all cases: log2 fold change, soluble protein after heating vs DMSO (PISA); higher = thermal stabilisation; K562 cells, 10 uM, 30 min; active = over 0.2 and 3.5 SD of the protein, either way, in both replicates (recomputed)
saracatinib = compound: CN1CCN(CCOc2cc(OC3CCOCC3)c3c(Nc4c(Cl)ccc5c4OCO5)ncnc3c2)CC1 [saracatinib]
In short: (§1)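 K562 cells at 2×10^6 cells/mL were exposed to 10 μM compound for 30 min, then aliquots were heated for 3 min across 48°C-58°C, pooled, and extracted in PBS containing 0.5% NP-40 at 4°C. The supernatant after 21,000xg for 90 min was taken as soluble protein and measured by TMTpro 16plex LC-MS/MS with channel sums equalised. Thermal stability is reported relative to control samples, with values from duplicates. Fold changes are given on a log2 scale.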

sotrastaurin = compound: CN1CCN(c2nc(C3=C(c4c[nH]c5ccccc45)C(=O)NC3=O)c3ccccc3n2)CC1 [sotrastaurin]
In short: as §1

alvocidib = compound: CN1CC[C@H](c2c(O)cc(O)c3c(=O)cc(-c4ccccc4Cl)oc23)[C@H](O)C1 [alvocidib]
In short: as §1

Tubastatin A = compound: CN1CCc2c(c3ccccc3n2Cc2ccc(C(=O)NO)cc2)C1 [Tubastatin A]
In short: as §1

[1] = compound: CNC(=O)C1=CC=CC=C1NC2=NC(=NC=C2Cl)NC3=C(C=C(C=C3)N4CCOCC4)OC
In short: as §1

defactinib = compound: CNC(=O)c1ccc(Nc2ncc(C(F)(F)F)c(NCc3nccnc3N(C)S(C)(=O)=O)n2)cc1 [defactinib]
In short: as §1

rucaparib = compound: CNCc1ccc(-c2[nH]c3cc(F)cc4c3c2CCNC4=O)cc1 [rucaparib]
In short: as §1

[2] = compound: CNc1nc(-c2ccc3c(N)n[nH]c3c2)cc(N2C[C@@H](C(=O)NC3CCCCC3)CC[C@H]2C)n1
In short: as §1

encorafenib = compound: COC(=O)N[C@@H](C)CNc1nccc(-c2cn(C(C)C)nc2-c2cc(Cl)cc(NS(C)(=O)=O)c2F)n1 [encorafenib]
In short: as §1

[3] = compound: COC(=O)[C@H](CCSC)NC(=O)C1=C(C=C(C=C1)NC[C@H](CS)N)C2=CC=CC=C2
In short: as §1

Measured: log2 fold change

DBT (UniProt P11182)
UniProt P11182, sequence (P11182 whole entry, looked up): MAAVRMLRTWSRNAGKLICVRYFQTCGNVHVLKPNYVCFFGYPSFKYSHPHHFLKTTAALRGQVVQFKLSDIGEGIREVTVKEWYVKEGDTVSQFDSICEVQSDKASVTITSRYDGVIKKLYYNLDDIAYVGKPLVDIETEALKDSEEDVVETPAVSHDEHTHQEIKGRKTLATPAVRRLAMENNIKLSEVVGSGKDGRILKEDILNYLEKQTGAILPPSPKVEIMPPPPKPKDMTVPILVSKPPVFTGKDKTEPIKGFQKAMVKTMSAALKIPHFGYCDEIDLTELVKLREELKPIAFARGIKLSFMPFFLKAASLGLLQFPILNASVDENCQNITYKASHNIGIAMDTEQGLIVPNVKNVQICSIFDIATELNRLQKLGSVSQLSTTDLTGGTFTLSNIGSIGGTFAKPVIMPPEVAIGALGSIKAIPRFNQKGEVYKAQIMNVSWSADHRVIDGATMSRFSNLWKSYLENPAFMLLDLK
inactive: saracatinib -0.012 | sotrastaurin 0.025 | alvocidib 0.009 | Tubastatin A -0.072 | [1] 0.048 | defactinib 0.071 | rucaparib 0.089 | [2] -0.03 | encorafenib 0.046 | [3] -0.013

CYBA (UniProt P13498)
inactive: saracatinib 0.067 | sotrastaurin 0.033 | alvocidib -0.031 | Tubastatin A -0.02 | [1] 0.01 | defactinib 0.014 | rucaparib -0.035 | [2] -0.013 | encorafenib 0.031 | [3] 0.008

ERLIN2 (UniProt O94905)
inactive: saracatinib -0.044 | sotrastaurin -0.097 | alvocidib 0.034 | Tubastatin A 0 | [1] -0.137 | defactinib 0.026 | rucaparib 0.033 | [2] -0.005 | encorafenib 0.092 | [3] 0.004

DCAF10 (UniProt Q5QP82)
inactive: saracatinib 0.09 | sotrastaurin 0.021 | alvocidib -0.011 | Tubastatin A -0.094 | [1] -0.018 | defactinib -0.009 | rucaparib -0.083 | [2] 0.007 | encorafenib 0.052 | [3] 0

CTSL (UniProt P07711)
inactive: saracatinib 0.113 | sotrastaurin 0.05 | alvocidib 0.085 | Tubastatin A 0.038 | [1] 0.024 | defactinib 0.032 | rucaparib 0.049 | [2] 0.018 | encorafenib -0.008 | [3] 0.02

FAM241A (UniProt Q8N8J7)
UniProt Q8N8J7, sequence (Q8N8J7 whole entry, looked up): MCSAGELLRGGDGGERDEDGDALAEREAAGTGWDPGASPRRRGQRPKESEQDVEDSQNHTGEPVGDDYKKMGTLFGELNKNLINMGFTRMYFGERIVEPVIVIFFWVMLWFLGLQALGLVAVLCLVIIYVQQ
active: sotrastaurin -0.632
inactive: saracatinib -0.012 | alvocidib -0.046 | Tubastatin A -0.035 | [1] 0.042 | defactinib 0.013 | rucaparib 0.006 | [2] -0.003 | encorafenib -0.009 | [3] 0.03

DTYMK (UniProt P23919)
UniProt P23919, sequence (P23919 whole entry, looked up): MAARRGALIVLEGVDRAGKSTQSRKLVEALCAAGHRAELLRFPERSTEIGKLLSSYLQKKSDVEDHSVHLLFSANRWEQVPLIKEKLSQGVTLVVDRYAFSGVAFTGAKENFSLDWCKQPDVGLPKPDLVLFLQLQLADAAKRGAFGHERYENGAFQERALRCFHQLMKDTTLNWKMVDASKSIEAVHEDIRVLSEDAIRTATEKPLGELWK
inactive: saracatinib -0.02 | sotrastaurin 0.06 | alvocidib 0 | Tubastatin A -0.022 | [1] -0.062 | defactinib 0.004 | rucaparib -0.044 | [2] 0.003 | encorafenib 0.005 | [3] 0.013

DNAH10 (UniProt Q8IVF4)
inactive: saracatinib -0.067 | sotrastaurin -0.06 | alvocidib 0.028 | Tubastatin A 0.191 | [1] -0.157 | defactinib 0.004 | rucaparib -0.044 | [2] 0.062 | encorafenib -0.06 | [3] -0.013

DBR1 (UniProt Q9UK59)
UniProt Q9UK59, sequence (Q9UK59 whole entry, looked up): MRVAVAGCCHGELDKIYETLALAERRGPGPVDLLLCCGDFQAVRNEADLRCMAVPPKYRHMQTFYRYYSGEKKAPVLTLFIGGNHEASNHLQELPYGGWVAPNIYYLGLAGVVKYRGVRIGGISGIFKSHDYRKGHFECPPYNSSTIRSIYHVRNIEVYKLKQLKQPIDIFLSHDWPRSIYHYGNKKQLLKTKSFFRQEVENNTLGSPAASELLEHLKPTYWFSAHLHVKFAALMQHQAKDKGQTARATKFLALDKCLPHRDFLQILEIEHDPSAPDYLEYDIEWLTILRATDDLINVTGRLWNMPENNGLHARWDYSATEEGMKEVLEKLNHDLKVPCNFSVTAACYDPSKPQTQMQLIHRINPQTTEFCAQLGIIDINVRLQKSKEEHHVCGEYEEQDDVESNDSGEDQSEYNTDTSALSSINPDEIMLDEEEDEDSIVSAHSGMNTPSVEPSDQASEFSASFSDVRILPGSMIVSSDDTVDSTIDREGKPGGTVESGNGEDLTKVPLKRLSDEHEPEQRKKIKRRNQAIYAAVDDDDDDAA
inactive: saracatinib 0.048 | sotrastaurin 0.019 | alvocidib -0.002 | Tubastatin A -0.012 | [1] -0.033 | defactinib -0.012 | rucaparib -0.007 | [2] -0.004 | encorafenib -0.012 | [3] -0.011

CTSZ (UniProt Q9UBR2)
inactive: saracatinib 0.025 | sotrastaurin 0.079 | alvocidib -0.008 | Tubastatin A -0.056 | [1] 0.005 | defactinib 0 | rucaparib -0.098 | [2] 0.012 | encorafenib -0.012 | [3] 0.027

E2F4 (UniProt Q16254)
UniProt Q16254, sequence (Q16254 whole entry, looked up): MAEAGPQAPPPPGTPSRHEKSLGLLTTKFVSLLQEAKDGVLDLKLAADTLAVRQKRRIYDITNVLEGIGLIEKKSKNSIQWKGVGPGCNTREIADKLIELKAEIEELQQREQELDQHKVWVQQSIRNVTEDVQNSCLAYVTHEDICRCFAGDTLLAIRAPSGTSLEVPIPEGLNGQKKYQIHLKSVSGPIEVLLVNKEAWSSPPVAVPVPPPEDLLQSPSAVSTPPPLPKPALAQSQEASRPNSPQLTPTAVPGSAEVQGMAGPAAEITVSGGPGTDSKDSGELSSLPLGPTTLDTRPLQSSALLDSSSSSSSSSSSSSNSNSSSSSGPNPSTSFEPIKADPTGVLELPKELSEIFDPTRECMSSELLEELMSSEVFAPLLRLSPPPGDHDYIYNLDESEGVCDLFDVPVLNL
inactive: saracatinib -0.012 | sotrastaurin -0.056 | alvocidib -0.134 | Tubastatin A 0.028 | [1] -0.045 | defactinib -0.122 | rucaparib -0.025 | [2] -0.02 | encorafenib -0.002 | [3] -0.042

DEGS1 (UniProt O15121)
active: Tubastatin A -0.521
inactive: saracatinib 0.088 | sotrastaurin -0.022 | alvocidib 0.036 | [1] 0.046 | defactinib -0.18 | rucaparib 0.002 | [2] 0.029 | encorafenib 0.002 | [3] 0.106

FAM122A (UniProt Q96E09)
inactive: saracatinib -0.005 | sotrastaurin -0.027 | alvocidib 0 | Tubastatin A 0.096 | [1] -0.09 | defactinib -0.018 | rucaparib 0.015 | [2] 0.017 | encorafenib -0.016 | [3] 0.056

DMAC1 (UniProt Q96GE9)
inactive: sotrastaurin 0 | alvocidib -0.003 | Tubastatin A 0.031 | [1] -0.077 | defactinib -0.048 | rucaparib -0.124 | [2] 0.005 | encorafenib -0.105 | [3] -0.019
active: saracatinib -0.509

CTU1 (UniProt Q7Z7A3)
UniProt Q7Z7A3, sequence (Q7Z7A3 whole entry, looked up): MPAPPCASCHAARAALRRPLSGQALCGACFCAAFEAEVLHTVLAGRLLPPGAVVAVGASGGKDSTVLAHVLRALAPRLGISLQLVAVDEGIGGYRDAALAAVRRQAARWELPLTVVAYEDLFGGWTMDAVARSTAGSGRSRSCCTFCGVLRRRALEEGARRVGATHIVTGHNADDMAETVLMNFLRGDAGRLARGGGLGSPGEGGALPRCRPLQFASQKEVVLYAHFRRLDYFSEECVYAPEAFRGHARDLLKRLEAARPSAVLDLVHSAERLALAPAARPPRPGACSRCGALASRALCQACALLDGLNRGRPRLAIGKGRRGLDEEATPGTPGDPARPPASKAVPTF
inactive: saracatinib 0.01 | sotrastaurin -0.038 | alvocidib -0.19 | Tubastatin A -0.029 | [1] -0.045 | defactinib -0.036 | rucaparib -0.003 | [2] 0.09 | encorafenib 0.02 | [3] -0.031

DNAJC19 (UniProt Q96DA6)
UniProt Q96DA6, sequence (Q96DA6 whole entry, looked up): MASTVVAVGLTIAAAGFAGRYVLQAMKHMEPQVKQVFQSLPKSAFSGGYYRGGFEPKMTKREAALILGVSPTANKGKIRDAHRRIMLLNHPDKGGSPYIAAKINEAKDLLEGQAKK
inactive: saracatinib 0.025 | sotrastaurin -0.029 | alvocidib -0.021 | Tubastatin A -0.038 | [1] 0.003 | defactinib -0.027 | rucaparib 0.01 | [2] -0.028 | encorafenib -0.044 | [3] -0.012

EPHX2 (UniProt P34913)
inactive: saracatinib -0.009 | sotrastaurin 0.172 | alvocidib -0.023 | Tubastatin A 0.003 | [1] -0.022 | defactinib -0.002 | rucaparib 0.002 | [2] 0.216 | encorafenib 0.003 | [3] -0.011

CWC27 (UniProt Q6UX04)
UniProt Q6UX04, sequence (Q6UX04 whole entry, looked up): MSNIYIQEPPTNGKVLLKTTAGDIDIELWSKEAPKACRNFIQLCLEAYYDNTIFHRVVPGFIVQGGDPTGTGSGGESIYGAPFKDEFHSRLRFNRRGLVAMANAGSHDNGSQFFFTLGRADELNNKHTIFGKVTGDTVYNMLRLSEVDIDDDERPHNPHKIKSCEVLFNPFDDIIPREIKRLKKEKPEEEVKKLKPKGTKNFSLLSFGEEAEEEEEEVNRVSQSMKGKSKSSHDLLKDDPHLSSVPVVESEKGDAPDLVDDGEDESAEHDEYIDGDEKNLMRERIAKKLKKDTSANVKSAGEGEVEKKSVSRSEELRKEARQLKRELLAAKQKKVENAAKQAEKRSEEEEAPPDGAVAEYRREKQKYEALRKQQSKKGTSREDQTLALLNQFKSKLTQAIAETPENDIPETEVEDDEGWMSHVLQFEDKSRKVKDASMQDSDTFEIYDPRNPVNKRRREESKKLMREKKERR
inactive: saracatinib 0.01 | sotrastaurin -0.093 | alvocidib 0.011 | Tubastatin A 0.012 | [1] 0.022 | defactinib -0.139 | rucaparib -0.001 | [2] -0.064 | encorafenib 0.068 | [3] -0.04

EIF2AK1 (UniProt Q9BQI3)
UniProt Q9BQI3, sequence (Q9BQI3 whole entry, looked up): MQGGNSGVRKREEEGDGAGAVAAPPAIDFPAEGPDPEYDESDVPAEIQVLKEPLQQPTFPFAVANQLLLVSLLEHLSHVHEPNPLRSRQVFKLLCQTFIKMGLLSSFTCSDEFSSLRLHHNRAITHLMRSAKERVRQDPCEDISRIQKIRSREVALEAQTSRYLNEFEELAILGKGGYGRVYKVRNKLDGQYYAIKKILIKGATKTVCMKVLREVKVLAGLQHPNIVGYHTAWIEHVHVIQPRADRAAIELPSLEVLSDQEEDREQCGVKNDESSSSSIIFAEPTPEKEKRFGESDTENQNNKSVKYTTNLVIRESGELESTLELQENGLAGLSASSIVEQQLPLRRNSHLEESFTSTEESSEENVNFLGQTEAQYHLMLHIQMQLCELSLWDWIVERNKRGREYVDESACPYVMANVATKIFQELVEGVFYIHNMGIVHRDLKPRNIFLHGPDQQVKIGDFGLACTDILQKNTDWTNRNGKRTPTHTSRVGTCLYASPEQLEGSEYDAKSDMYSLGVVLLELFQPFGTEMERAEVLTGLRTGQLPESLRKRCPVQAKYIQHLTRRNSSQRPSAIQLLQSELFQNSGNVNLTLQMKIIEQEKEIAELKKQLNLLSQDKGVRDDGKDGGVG
inactive: saracatinib 0.073 | sotrastaurin 0.095 | alvocidib 0.072 | Tubastatin A 0.128 | [1] 0.002 | defactinib -0.008 | [2] -0.09 | [3] 0.04

DIAPH1 (UniProt O60610)
UniProt O60610, sequence (O60610 whole entry, looked up): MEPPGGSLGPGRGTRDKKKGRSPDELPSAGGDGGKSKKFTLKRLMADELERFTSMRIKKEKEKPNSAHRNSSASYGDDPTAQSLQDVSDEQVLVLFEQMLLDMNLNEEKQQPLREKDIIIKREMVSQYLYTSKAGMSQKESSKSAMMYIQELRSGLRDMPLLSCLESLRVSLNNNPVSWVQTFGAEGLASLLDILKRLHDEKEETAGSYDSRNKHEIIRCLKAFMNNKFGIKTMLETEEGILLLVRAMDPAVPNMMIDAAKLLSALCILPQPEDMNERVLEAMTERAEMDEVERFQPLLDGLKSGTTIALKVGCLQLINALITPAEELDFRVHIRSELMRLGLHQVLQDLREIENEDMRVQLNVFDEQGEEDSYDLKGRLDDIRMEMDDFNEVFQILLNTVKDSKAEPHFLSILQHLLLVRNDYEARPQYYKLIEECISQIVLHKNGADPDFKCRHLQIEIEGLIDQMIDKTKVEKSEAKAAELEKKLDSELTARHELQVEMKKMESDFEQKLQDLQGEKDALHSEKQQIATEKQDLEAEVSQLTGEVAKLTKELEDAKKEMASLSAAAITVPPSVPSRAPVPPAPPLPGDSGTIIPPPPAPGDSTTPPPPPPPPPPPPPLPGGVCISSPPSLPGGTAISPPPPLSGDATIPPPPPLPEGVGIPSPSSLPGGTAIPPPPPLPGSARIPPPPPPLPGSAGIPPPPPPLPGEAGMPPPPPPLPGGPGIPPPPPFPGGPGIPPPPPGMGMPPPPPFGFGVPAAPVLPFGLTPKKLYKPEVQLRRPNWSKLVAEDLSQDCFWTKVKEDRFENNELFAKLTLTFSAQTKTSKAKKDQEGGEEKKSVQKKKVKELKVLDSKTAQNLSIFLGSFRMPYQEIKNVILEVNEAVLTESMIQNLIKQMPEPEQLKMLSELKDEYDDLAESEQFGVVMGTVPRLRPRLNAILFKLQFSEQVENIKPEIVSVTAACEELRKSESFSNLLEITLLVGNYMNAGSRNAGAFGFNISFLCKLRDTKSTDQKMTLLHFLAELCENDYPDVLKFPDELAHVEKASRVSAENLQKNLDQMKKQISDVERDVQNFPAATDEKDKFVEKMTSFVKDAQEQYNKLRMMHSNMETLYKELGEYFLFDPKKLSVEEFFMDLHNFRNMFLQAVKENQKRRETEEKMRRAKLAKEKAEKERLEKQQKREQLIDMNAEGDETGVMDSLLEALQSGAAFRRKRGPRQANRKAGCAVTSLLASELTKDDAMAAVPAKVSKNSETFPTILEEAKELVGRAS
inactive: saracatinib -0.104 | sotrastaurin -0.276 | alvocidib 0.132 | Tubastatin A 0.086 | [1] 0.044 | defactinib -0.039 | rucaparib 0.219 | [2] 0.125 | encorafenib 0.215 | [3] -0.12

DDX4 (UniProt Q9NQI0)
inactive: saracatinib -0.342 | sotrastaurin 0.209 | alvocidib 0.206 | Tubastatin A 0.102 | [1] -0.097 | defactinib 0.11 | rucaparib 0.543 | [2] -0.095 | encorafenib 0.121 | [3] 0.067

ELOC (UniProt Q15369)
inactive: saracatinib 0.008 | sotrastaurin 0.01 | alvocidib -0.074 | Tubastatin A 0.035 | [1] 0.025 | defactinib -0.033 | rucaparib -0.021 | [2] 0 | encorafenib -0.021 | [3] -0.014

ECH1 (UniProt Q13011)
inactive: saracatinib -0.037 | alvocidib 0.053 | [1] 0.122 | defactinib -0.023 | rucaparib -0.012 | [2] -0.031 | encorafenib -0.035 | [3] -0.024
active: sotrastaurin 0.727 | Tubastatin A 0.519

DPP8 (UniProt Q6V1X1)
inactive: saracatinib -0.002 | sotrastaurin 0.175 | alvocidib 0.024 | Tubastatin A 0.003 | [1] -0.044 | defactinib 0.082 | [2] -0.021 | encorafenib 0.026 | [3] 0.058
active: rucaparib -0.572

EEF1D isoform 2 (UniProt P29692)
UniProt P29692, sequence (P29692 whole entry, looked up): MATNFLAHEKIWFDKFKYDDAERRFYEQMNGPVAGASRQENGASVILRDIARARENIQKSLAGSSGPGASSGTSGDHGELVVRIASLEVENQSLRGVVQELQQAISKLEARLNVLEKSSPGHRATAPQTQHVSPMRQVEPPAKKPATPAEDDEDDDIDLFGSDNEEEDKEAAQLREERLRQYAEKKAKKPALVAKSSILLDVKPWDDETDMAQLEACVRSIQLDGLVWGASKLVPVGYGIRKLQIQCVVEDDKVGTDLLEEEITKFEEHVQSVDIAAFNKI
inactive: saracatinib -0.04 | sotrastaurin -0.03 | alvocidib 0 | Tubastatin A 0.001 | [1] 0.107 | defactinib -0.011 | rucaparib 0.053 | [2] 0.017 | encorafenib 0.078 | [3] -0.013

EIF4E2 (UniProt O60573)
inactive: saracatinib -0.229 | sotrastaurin -0.288 | alvocidib -0.052 | Tubastatin A 0.07 | [1] -0.026 | defactinib -0.001 | rucaparib 0.126 | [2] 0.008 | encorafenib -0.013 | [3] -0.013

CTSC (UniProt P53634)
inactive: saracatinib 0.03 | sotrastaurin 0.046 | alvocidib 0.074 | Tubastatin A -0.015 | [1] 0.052 | defactinib 0.035 | rucaparib 0.031 | [2] -0.005 | encorafenib -0.082 | [3] 0.007

FAAP100 (UniProt Q0VG06)
inactive: saracatinib 0.044 | sotrastaurin -0.014 | alvocidib -0.035 | Tubastatin A 0.028 | [1] -0.178 | defactinib -0.044 | rucaparib 0.009 | [2] -0.067 | encorafenib -0.04 | [3] -0.097

DHFR (UniProt P00374)
active: sotrastaurin 1.66 | Tubastatin A 1.77
inactive: saracatinib -0.193 | alvocidib 0.215 | [1] -0.115 | defactinib -0.109 | rucaparib 0.39 | [2] 0.036 | encorafenib 0.109 | [3] -0.059
